High-throughput results from PubChem.
Only some compounds are listed: those with a hit (about 20% of all), similar ones and a draw of the others.
HCMV inh: qHTS Assay for inhibitors of the human cytomegalovirus (HCMV); HFF cells, HCMV-luciferase reporter, 72 h; active compounds read low; activity change, negative = inhibition, % at 57.5 µM; 4.5% of 410,000 active; AID 1259415, 2018; in the data active = activity change below about -60%; inconclusive = no clear call, values can overlap the other calls; inactive = above about -39%; also: % is scaled to controls: 0 for no effect and ±100 for the full control effect
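Human foreskin fibroblasts infected with luciferase-reporter HCMV at MOI 1 PFU/cell, compounds at two doses. Luciferase measured 72 h post infection; normalized to buffer-only basal and Salinomycin (10uM) controls.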
Pf growth 48h: Primary qHTS for delayed death inhibitors of the malarial parasite plastid, 48 hour incubation. P. falciparum luciferase growth in erythrocytes, 48 h. Potency, µM (series often up to 28.7 µM), inactives show at the top dose activity change, negative = inhibition, hits mostly inhibitors. 5.9% of 310,000 active. AID 504832, 2011; also: potency is read from the fitted curve at half-maximal effect; % is scaled to controls: 0 for no effect and ±100 for the full control effect
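In quantitative HTS format, infected erythrocytes bearing luciferase-reporter parasites were treated for a single generation at 37 C. Luminescence after adding detection reagent served as the growth measure.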
CHX counter: Cycloheximide Counterscreen for Small Molecule Inhibitors of Shiga Toxin; max response, %; cell reporter, cycloheximide protein synthesis inhibition counterscreen; 12% of 300,000 active; in the data active = max response mostly above about 13%, no sharp cut-off; inactive = mostly below about 14%; also: read at 38.3 µM for the half of the compounds with a filed dose; 0% is about no effect
Shiga inhibitor: A qHTS for Small Molecule Inhibitors of Shiga Toxin; inhibition, % at 38.7 µM; AID 2315, 2010; 9.2% of 290,000 active; Vero cells, Shiga toxin protein synthesis inhibition reporter; in the data active = inhibition mostly above about 28%, no sharp cut-off; inactive = mostly below about 43%; also: 0% is about no effect
Pf growth 96h: Primary qHTS for delayed death inhibitors of the malarial parasite plastid, 96 hour incubation; P. falciparum luciferase reporter growth, 96 h; Potency, µM (titrated, usually from 28.7 µM), without a hit: at the top dose activity change, negative = inhibition, most hits filed as inhibitors; 6.9% of 320,000 active; AID 504834, 2011; also: potency is read from the fitted curve at half-maximal effect; % is scaled to controls: 0 for no effect and ±100 for the full control effect
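Parasite growth measured via integrated firefly luciferase reporter in P. falciparum. Infected erythrocytes at 2% hematocrit, 0.05% parasitemia final were treated 96 hours at 37 C under 5% CO2, and luminescence was read.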
Active calls of the source: *; [ ] = another dose, or the depositor's remark. Unless noted, calls follow the shape of the dose curve; as a rule, active = well fitted inhibition curve with a large enough effect; inconclusive = small, poorly fitted or top-dose-only effect, or another doubt; inactive = no such curve, though single readings can be large or run the other way.

For CCn1c(CN2CCCCC2)nc2cc(NC(=O)c3ccc([N+](=O)[O-])cc3)ccc21 the results were HCMV inh -28.
CC(Oc1ccccc1)c1ccnc(N)n1 (centres undefined) was read as HCMV inh 44, Pf growth 48h 22%, CHX counter 22*, Shiga inhibitor 22 and Pf growth 96h 34%.
For CCOC(=O)N/N=C/c1ccc(C)o1 the results were HCMV inh 22, Pf growth 48h 11%, CHX counter 2, Shiga inhibitor 5 and Pf growth 96h 36%.
Screening O=C(N/N=C/c1cccs1)c1ccc2c(c1)OCO2 returned HCMV inh 69, Pf growth 48h -2%, CHX counter 25*, Shiga inhibitor 34 and Pf growth 96h -19%.
Screening CCOC(=O)C1(CCOc2ccccc2)CCN(Cc2ccc(NC(C)=O)cc2)CC1 returned HCMV inh 30, Pf growth 48h 13µM*, CHX counter 1, Shiga inhibitor -23 and Pf growth 96h 15%.
`Cc1cccc(CSCCNC(=O)C2CCN(S(=O)(=O)Cc3ccccc3)CC2)c1` gave HCMV inh 3.
Screening CC(=O)Nc1cccc(C(=O)Nc2ccc(S(=O)(=O)NC3=NCCCCC3)cc2)c1 returned HCMV inh -16, Pf growth 48h inconclusive and Pf growth 96h -22%.
CC1(C)C[C@@H](O)[C@]2(C)CC[C@]3(C)C(=CCC4[C@@]5(C)CC[C@H](O)[C@](C)(CO)C5CC[C@]43C)[C@@H]2C1 (some centres undefined) was read as HCMV inh 4.
COc1ccccc1NC(=O)Nc1ccc(C(N)=O)cc1 was read as HCMV inh -12, Pf growth 48h 1%[5.75 µM], CHX counter 13*, Shiga inhibitor 19 and Pf growth 96h 38%[1.15 µM].
Screening Cc1ccc(NC(=O)Nc2ccc3snnc3c2)cc1C returned HCMV inh -29.
Screening Oc1cccc2ccc(/C=C/c3c(F)cccc3Cl)nc12 returned HCMV inh 45, Pf growth 48h 237%, CHX counter 53*, Shiga inhibitor 158* and Pf growth 96h 182%.
Screening CC(C)OCCCNC(=O)NC12CC3CC(CC(C3)C1)C2 returned HCMV inh 60, Pf growth 48h -1%, CHX counter 13*, Shiga inhibitor 15 and Pf growth 96h 4%.
CCCCCCCNC(=O)C1(CC2CC(c3cccc(Br)c3)=NO2)CCN(C(=O)C2(C)CC2)CC1 (centres undefined) was read as HCMV inh 31, Pf growth 48h inconclusive and Pf growth 96h inconclusive.
Screening O=C(COc1ccccc1)N1CCN(C(=O)c2ccc([N+](=O)[O-])cc2)CC1 returned HCMV inh -12, Pf growth 48h 167%, CHX counter 48*, Shiga inhibitor 36 and Pf growth 96h 53%.
`O=[N+]([O-])c1ccc(O)c(/C=N\N=C2c3ccccc3-c3ccccc32)c1` gave HCMV inh -89*, Pf growth 48h inconclusive, CHX counter 7, Shiga inhibitor 6 and Pf growth 96h 30%.
`CCOc1ccc(NS(=O)(=O)c2ccc(C(=O)NCC(c3cccs3)N3CCOCC3)cc2)cc1` (centres undefined) gave HCMV inh -13, Pf growth 48h 7% and Pf growth 96h -14%.
Screening Cc1ccc(NC(=O)c2cnccn2)c(C)c1 returned HCMV inh -5, Pf growth 48h 74%, CHX counter 21*, Shiga inhibitor 38* and Pf growth 96h 241%.
Cn1c(N)c(C(=O)COC(=O)CNC(=O)c2ccc(Cl)cc2Cl)c(=O)n(C)c1=O was read as HCMV inh 24.
`O=C(CN1C(=O)COc2ccccc21)N(Cc1ccccc1)Cc1ccccn1` gave HCMV inh -6, Pf growth 48h -2%, CHX counter 35*, Shiga inhibitor 108 and Pf growth 96h inconclusive.
For CC(=O)Nc1nc(-c2ccc(Br)s2)cs1 the results were HCMV inh 6, Pf growth 48h -47%, CHX counter 25* and Shiga inhibitor 63*.
